# Unmarked numbers belong to inactive results. Records with an inconclusive call do not appear. A call without a number means that no potency is given here. Calls of active or inactive are those of the source. Unless noted, calls follow the shape of the dose curve; as a rule, active = well fitted curve in the direction sought with a large enough effect in the repeat runs; inconclusive = weak or mixed curves; inactive = no such curve, though single readings can be large; an effect the other way counts as inactive or inconclusive.
# Legend:
# [1] = qHTS assay to identify small molecule antagonists of the estrogen related receptor (ERR) signaling pathway from Tox21 library (AID 1224848); also: nearly all actives have a fitted effect of over 50% in size; also: potency is read from the fitted curve at half-maximal effect
# Summary of the method: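 Cells: ERR line, 2,000/well; 6 h preincubation 37 C/5% CO2. Cpd in DMSO via pin tool; 18 h, 37 C. ONE-Glo, 30 min RT, luminescence.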
# [2] = qHTS assay to identify small molecule agonists of the estrogen related receptor (ERR) signaling pathway from Tox21 library (AID 1224849; calls by dose curve; also: nearly all actives have a fitted effect of over 15% in size); details: ERR reporter cell line, ONE-Glo luciferase, 18 h; at 92.4 µM (top of the series) unless noted
# Summary of the method: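 ERR cells, 6 h pre-incubation 37 C/5% CO2; cpd in DMSO pinned; 18 h 37 C; ONE-Glo added, 30 min RT; luminescence read. Agonist mode, qHTS.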
# [3] = qHTS RealTime-Glo MT Cell Viability Assay in HepG2 cells - 24 hour (AID 1224867); also: nearly all actives have a fitted effect of over 50% in size; also: potency is read from the fitted curve at half-maximal effect
# Summary of the method: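 Cell number in HepG2 cultures estimated from NanoLuc luminescence generated by metabolic reduction of a prosubstrate by living cells. The homogeneous, nonlytic format allowed repeated reads at 0, 8, 16, 24, 32 and 40 h of compound exposure.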
# [4] = qHTS RealTime-Glo MT Cell Viability Assay in HEK293 cells - 32 hour (AID 1224868); also: nearly all actives have a fitted effect of over 50% in size; also: potency is read from the fitted curve at half-maximal effect; as to activity change, negative = cytotoxic: top concentration of the series differs between compounds
# Summary of the method: (§1)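 Homogeneous bioluminescent viability format in HEK293 cells (600 cells/well). Following 5 h at 37 C/5% CO2, 23 nL compound was pintooled; the signal was measured repeatedly during 40 h incubation.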
# [5] = A CellTox Green Cytotoxicity Assay to monitor cytotoxicity in HEK293 cells - 0 hour (AID 1224869); also: nearly all actives have a fitted effect of over 50% in size; also: potency is read from the fitted curve at half-maximal effect
# Summary of the method: (§2)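 Nonlytic real-time cytotoxicity: HEK293 + CellTox Green reagent plated, 5 h preincubation, pintool compound addition (23 nL in DMSO), 37 C for 40 h, fluorescence measured at successive time points.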
# [6] = qHTS RealTime-Glo MT Cell Viability Assay in HepG2 cells - 40 hour (AID 1224870); also: nearly all actives have a fitted effect of over 50% in size; also: potency is read from the fitted curve at half-maximal effect
# Summary of the method: (§3)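 HepG2 cells mixed with RealTime-Glo MT reagents (NanoLuc plus cell-permeant prosubstrate) were seeded at 600 cells/well, incubated 5 h at 37 C/5% CO2, then pinned with compounds in DMSO; nonlytic luminescence tracked viability during 40 h treatment.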
# [7] = A CellTox Green Cytotoxicity Assay to monitor cytotoxicity in HEK293 cells - 40 hour (AID 1224871); also: nearly all actives have a fitted effect of over 45% in size; also: potency is read from the fitted curve at half-maximal effect
# Summary of the method: as §2
# [8] = qHTS RealTime-Glo MT Cell Viability Assay in HEK293 cells - 16 hour (AID 1224872); also: nearly all actives have a fitted effect of over 50% in size; also: potency is read from the fitted curve at half-maximal effect; as to activity change, negative = cytotoxicity: top concentration of the series differs between compounds
# Summary of the method: as §1
# [9] = qHTS RealTime-Glo MT Cell Viability Assay in HepG2 cells - 8 hour (AID 1224873); also: nearly all actives have a fitted effect of over 55% in size; also: potency is read from the fitted curve at half-maximal effect
# Summary of the method: as §3
# [10] = qHTS RealTime-Glo MT Cell Viability Assay in HEK293 cells - 40 hour (AID 1224874); details: RealTime-Glo luminescence; max response: hits give low values; also: nearly all actives have a fitted effect of over 50% in size; also: potency is read from the fitted curve at half-maximal effect
# Summary of the method: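 Cells were seeded together with NanoLuc luciferase and a prosubstrate that viable cells reduce to a luciferase substrate. After a 5 h incubation at 37 C/5% CO2, compounds were added and luminescence was measured repeatedly during 40 h of treatment.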
smiles,measurement,setting,value
Oc1ccc(C2(c3ccc(O)c(C4CCCCC4)c3)CCCCC2)cc1C1CCCCC1,Potency,[1],38.6 µM (active)
same,"activity change, positive = activation",[2],-70.3%
same,Potency,[3],34.7 µM (active)
same,Potency,[4],38.9 µM (active)
same,Potency,[5],inactive
same,Potency,[6],34.7 µM (active)
same,Potency,[7],inactive
same,Potency,[8],43.6 µM (active)
same,Potency,[9],43.6 µM (active)
same,Potency,[10],24.5 µM (active)
COc1cc(OC)nc(NC(=O)NS(=O)(=O)Nc2ccccc2C(=O)N(C)C)n1,Potency,[1],inactive
same,"activity change, positive = activation",[2],-7.75%
same,Potency,[3],inactive
same,Potency,[4],inactive
same,Potency,[5],inactive
same,Potency,[7],inactive
same,Potency,[8],inactive
same,Potency,[9],inactive
same,max response,[10],6.33%
CCC1(C)C(=O)N(Cl)C(=O)N1Cl (stereo not given),Potency,[1],inactive
same,"activity change, positive = activation",[2],-3.41%
same,Potency,[3],inactive
same,Potency,[4],inactive
same,Potency,[5],inactive
same,Potency,[7],inactive
same,Potency,[8],inactive
same,Potency,[9],inactive
same,max response,[10],2.78%
CC(C)C(=O)C(C)C,Potency,[1],inactive
same,"activity change, positive = activation",[2],1.37%
same,Potency,[3],inactive
same,Potency,[4],inactive
same,Potency,[5],inactive
same,Potency,[7],inactive
same,Potency,[8],inactive
same,Potency,[9],inactive
same,max response,[10],8.37%
Cc1cc(C)c(O)c(C(C)(C)C)c1,Potency,[1],inactive
same,"activity change, positive = activation",[2],1.52%
same,Potency,[3],inactive
same,Potency,[4],inactive
same,Potency,[5],inactive
same,Potency,[6],inactive
same,Potency,[7],34.7 µM (active)
same,Potency,[8],inactive
same,Potency,[9],inactive
same,max response,[10],-8.82%
C/C=C/C(=O)C1=C(C)C=CCC1(C)C,Potency,[1],inactive
same,"activity change, positive = activation",[2],-1.28%
same,Potency,[3],inactive
same,Potency,[4],inactive
same,Potency,[5],inactive
same,Potency,[6],inactive
same,Potency,[8],inactive
same,Potency,[9],inactive
same,max response,[10],1.31%
O=C1CCCCCCCCCCCCCC1,Potency,[1],inactive
same,"activity change, positive = activation",[2],1.09%
same,Potency,[3],inactive
same,Potency,[4],inactive
same,Potency,[5],inactive
same,Potency,[6],inactive
same,Potency,[7],43.6 µM (active)
same,Potency,[8],inactive
same,Potency,[9],inactive
same,max response,[10],-11.7%
CC(C)(C)c1cc(CCC(=O)OCCSCCOC(=O)CCc2cc(C(C)(C)C)c(O)c(C(C)(C)C)c2)cc(C(C)(C)C)c1O,Potency,[1],inactive
same,"activity change, positive = activation",[2],-3.83% [at 42.5 µM]
same,Potency,[3],inactive
same,Potency,[4],inactive
same,Potency,[5],inactive
same,Potency,[7],inactive
same,Potency,[8],inactive
SC1CCCCC1,Potency,[1],inactive
same,"activity change, positive = activation",[2],7.84%
same,Potency,[3],inactive
same,Potency,[4],inactive
same,Potency,[5],inactive
same,Potency,[6],inactive
same,Potency,[7],inactive
same,Potency,[8],inactive
same,Potency,[9],inactive
NC(=O)c1ccccc1Cl,Potency,[1],inactive
same,"activity change, positive = activation",[2],3.13%
same,Potency,[3],inactive
same,Potency,[4],inactive
same,Potency,[5],inactive
same,Potency,[6],inactive
same,Potency,[7],inactive
same,Potency,[8],inactive
same,Potency,[9],inactive
same,max response,[10],-1.02%
[Cl][Sc]([Cl])[Cl],Potency,[1],inactive
same,"activity change, positive = activation",[2],0.963%
same,Potency,[3],inactive
same,Potency,[4],inactive
same,Potency,[5],inactive
same,Potency,[7],inactive
same,Potency,[8],inactive
same,Potency,[9],inactive
same,max response,[10],-3.01%
CN1CCN(c2ccccc2/C=C2\SCCN(c3ccc(Cl)c(Cl)c3)C2=O)CC1,Potency,[1],24.3 µM (active)
same,"activity change, positive = activation",[2],-79.7%
same,Potency,[3],38.9 µM (active)
same,Potency,[4],12.3 µM (active)
same,Potency,[5],inactive
same,Potency,[6],21.9 µM (active)
same,Potency,[7],43.6 µM (active)
same,Potency,[8],12.3 µM (active)
same,Potency,[9],49 µM (active)
same,Potency,[10],12.3 µM (active)
O=C1OC2(c3ccccc31)c1ccc(O)c(Br)c1Oc1c2ccc(O)c1Br,Potency,[1],inactive
same,"activity change, positive = activation",[2],-9.26%
same,Potency,[3],inactive
same,Potency,[4],inactive
same,Potency,[5],6.16 µM (active)
same,Potency,[6],inactive
Cc1c[nH]c(=O)[nH]c1=O,Potency,[1],inactive
same,"activity change, positive = activation",[2],0.0206%
same,Potency,[3],inactive
same,Potency,[4],inactive
same,Potency,[5],inactive
same,Potency,[6],inactive
same,Potency,[8],inactive
same,Potency,[9],inactive
same,max response,[10],10.6%
C=Cc1ccncc1,Potency,[1],inactive
same,"activity change, positive = activation",[2],4.99%
same,Potency,[3],inactive
same,Potency,[4],inactive
same,Potency,[5],inactive
same,Potency,[6],inactive
same,Potency,[7],inactive
same,Potency,[8],inactive
same,Potency,[9],inactive
same,max response,[10],-1.15%
O=C(O)C[C@H](O)C[C@H](O)/C=C/c1c(C2CC2)nc2ccccc2c1-c1ccc(F)cc1,"activity, negative = inhibition",[1],60.7% [at 19 µM]
same,"activity change, positive = activation",[2],31.2% [at 19 µM] (active)
same,"activity change, negative = cytotoxicity",[3],-20.3% [at 15.8 µM]
same,"activity change, negative = cytotoxic",[4],-6.08% [at 15.8 µM]
same,cytotoxicity,[5],-2.87% [at 15.8 µM]
same,"activity change, negative = cytotoxic",[6],-27.7% [at 15.8 µM]
same,cytotoxicity increase,[7],1.42% [at 15.8 µM]
same,"activity change, negative = cytotoxicity",[8],7.11% [at 15.8 µM]
same,"viability change, negative = cytotoxic",[9],4.17% [at 15.8 µM]
same,max response,[10],-20.4%
CC1(C)[C@H]2CC[C@]1(C)C(=O)C2,Potency,[1],inactive
same,"activity change, positive = activation",[2],6.28%
same,Potency,[3],inactive
same,Potency,[4],inactive
same,Potency,[5],inactive
same,Potency,[6],inactive
same,Potency,[7],inactive
same,Potency,[8],inactive
same,Potency,[9],inactive
CN(C[C@@H](CC[N+]12CCC(C3CCCCC3)(CC1)CC2)c1ccc(Cl)c(Cl)c1)C(=O)c1cc(C(F)(F)F)cc(C(F)(F)F)c1,Potency,[1],27.3 µM (active)
same,"activity change, positive = activation",[2],-78.4%
same,Potency,[3],21.9 µM (active)
same,Potency,[4],2.19 µM (active)
same,Potency,[5],inactive
same,Potency,[6],21.9 µM (active)
same,Potency,[7],27.5 µM (active)
same,Potency,[8],3.09 µM (active)
same,Potency,[9],24.5 µM (active)
same,Potency,[10],2.19 µM (active)

# From PubChem BioAssay (Tox21)
